Outcome and AC50 data for 40 compounds are collected here from PubChem BioAssay (EPA / NIEHS).

Molecules are shown by their SMILES. “And” between values parts separate entries of the source, which are not always exact repeats. Equal values may be shown once. The source made the active and inactive calls. How the source made its calls: active means hit-call score of the fitted dose curve at least 0.9, where 1 is the maximum; inactive means score below 0.9.

Read-out in this test: flavin-containing dimethylaniline monooxygenases 3 (FMO3), FMO3 (gene 2328)
Put plainly: LTEA_HepaRG_FMO3: Life Technologies and Expression Analysis (LTEA) Assay for flavin-containing dimethylaniline monooxygenases 3 (FMO3) using HepaRG (AID 2283453).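 On AC50: FMO3 transcript by TaqMan qRT-PCR normalized to ACTB GAPDH and POLR2A.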 Conditions: mRNA level, 48 h; actives raise or lower the signal. On the procedure:
LTEA_HepaRG is a cell based, multiplexed-readout assay that uses HepaRG, a human liver cell line, with measurements taken at 48 hours after chemical dosing on a 96-well plate.LTEA_HepaRG_FMO3 is one of 102 assay component(s) measured in the LTEA HepaRG cell culture assay. It is a marker of NR mediated metabolism.Data from the assay component LTEA_HepaRG_FMO3 was analyzed into 1 endpoint. This assay endpoint, LTEA_HepaRG_FMO3, was analyzed with bidirectional fitting relative to DMSO as the negative control and baseline of activity. Using a type of inducible reporter, measures of mRNA induction for gain or loss-of-signal activity can be used to understand regulation of transcription factor activity. To generalize the intended target to other relatable targets, this assay endpoint is annotated to the oxidoreductase intended target family, where the subfamily is […].
A total of 1060 chemcials from the ToxCast library were tested in eight-point concentration-response experiments. Cell culture and cytotoxicity assays were conducted at Thermo Fisher Scientific's Custom Services facility (Madison, WI). A single lot of human HepaRG cells (Thermo Fisher Scientific, Frederick, MD) was used for the cell culture experiments. 96-well format collagen type I coated plates of human HepaRG cells were prepared using established methods. Briefly, cryopreserved HepaRG cells were thawed, plated at a density of approximately 100,000 cells/well in HepaRG Thaw, Plate, and General Purpose media (HPRG770, Thermo Fisher Scientific), and incubated for 48 hours. 0.5% DMSO was selected as vehicle control to balance the requisite need of DMSO in HepaRG cultures to maintain differentiation (for example, baseline metabolism, proportions of hepatocytes vs. cholangiocytes), while enabling further hepatic receptor pathway activation (for example, PXR and CAR) in response to chemical exposure. 48 hours after plating, the culture medium was replaced with HepaRG Serum-Free Incudtion Media. Cells were exposed to each test chemical in duplicate and maintained in CO2 incubators for another 48 hours. Chemical plates were thawed to room temperature and 200x concentrations of treatment groups were prepared. 8-point conentration-reponse curves were made with the highest exposure at 100 uM, followed by half-log dilutions, all in 0.5% DMSO. Each test plate contained variouse controls, induction positive controls (1mM phenobarbital), cytotoxicity positive controls ([…] aflatoxin B1), vehicle controls (0.5% DMSO), and total lysis controls (0.5% DMSO). Cell morphology images were taken using an Essen IncuCyte FLR automated microscope, with six 96-well plates imaged in about 24 minutes. Images were captured and exported and JPEG files. Spent culture media was transfered to black-well plates for the LDH assay, and remaining media was sorted at -80 C for later use. Cells were treated with RLT buffer and frozen until shipped for gene expression analysis. Total RNA was isolated from the cell suspension in 75 uL of Buffer RLT (Qiagen, Germantown, MD 20874) by Quintiles/Expression Analysis (Durham, NC) using a custom isolation procedure. Total RNA from each plate well was transferred to a preamplification plate. Fluidigm's 96.96 Dynamic ArrayTM (Fluidigm, Amsterdam, the Netherlands) technology was used for gene expression analyses by quantitative reverse transcription polymerase chain reaction (qRT-PCR, performed by Quintiles/Expression Analysis, Durham, NC)89. Standard TaqManTM Assays (Applied Biosystems/ThermoFisher Scientific, Foster City, CA) were used to assess the expression of 93 genes selected based on their selectivity and sensitivity to important hepatic receptors known to be modulated by environmental chemicals; importance in human hepatocyte functionality; and hepatotoxicity. […]
Regarding `c1ccc(Nc2ccccc2)cc1`, the compound was called inactive.
The term AC50 denotes the concentration at which the activity in the assay is half-maximal. With `Cc1nn(C)c(Oc2ccccc2)c1C=NOCc1ccc(C(=O)OC(C)(C)C)cc1`, the AC50 was 2.87 µM (active).
`COC(=O)c1ccccc1C(=O)O`: the call was inactive.
Consider `CCOC(=O)COc1cc(-n2ncc(C(F)(F)F)c(C)c2=O)c(F)cc1Cl`, for which the call was inactive.
Still for that read-out and setting: the entry for `COC(=O)CSc1cc(N=c2sc(=O)n3n2CCCC3)c(F)cc1Cl` is “inactive”.
Turning to `S=C([S-])NCCNC(=S)[S-].[Mn+2]`, the AC50 is 5.71 µM (active).
As for `CCCN(CCC)C(=O)SCC`, the call was inactive.
Regarding `CCN(Cc1c(F)cccc1Cl)c1c([N+](=O)[O-])cc(C(F)(F)F)cc1[N+](=O)[O-]`, the AC50 was 50 µM (active).
For the compound `CCCCCOC(=O)COc1cc(N2C(=O)C3=C(CCCC3)C2=O)c(F)cc1Cl`, the compound was called inactive.
On to `CCCCOC(=O)C(C)Oc1ccc(Oc2ccc(C(F)(F)F)cn2)cc1` (stereo not given), for which the outcome was inactive.
Still for that read-out and setting: the entry for `C#CCOC(=O)[C@@H](C)Oc1ccc(Oc2ncc(Cl)cc2F)cc1` is “inactive”.
Still for that read-out and setting: to `OB(O)O` belongs “inactive”.
As to `CN(C)C(=O)Nc1ccc(Cl)c(Cl)c1`, the AC50 was 50 µM (active).
Still for that read-out and setting: to `O=C(Nc1ccc([N+](=O)[O-])cc1Cl)c1cc(Cl)ccc1O` belongs 2.69 µM (active).
In the case of `CC(=O)S[C@@H]1CC2=CC(=O)CC[C@]2(C)[C@H]2CC[C@@]3(C)[C@@H](CC[C@@]34CCC(=O)O4)[C@H]12`, the AC50 is 60.3 µM (active).
As to `COC(=O)c1ccc(I)cc1S(=O)(=O)NC(=O)Nc1nc(C)nc(OC)n1`, the result was inactive.
Still for that read-out and setting: the entry for `COc1c(Cl)ccc(Cl)c1C(=O)O` is “inactive”.
Same read-out and setting: to `CCCCOC(=O)[C@@H](C)Oc1ccc(Oc2ccc(C(F)(F)F)cn2)cc1` belongs “inactive”; to `CC(C)(C)[C@@H](O)[C@@H](Cc1ccc(Cl)cc1)n1cncn1`, “inactive”.
For the compound `O=C(O)C1(C(=O)Nc2ccc(Cl)cc2Cl)CC1`, the AC50 was 67 µM (active).
With `CCOC(=O)c1ccc(O)cc1`, the result was inactive.
Take `CC1(C)C(C=C(Cl)Cl)C1C(=O)OCc1cccc(Oc2ccccc2)c1` (stereo not given): the result was inactive.
For `CCOC(=O)C(C)Oc1ccc(Oc2cnc3cc(Cl)ccc3n2)cc1` (stereo not given), the AC50 is 14 µM (active).
On to `S=C(S)NCCNC(=S)S.[Mn+2].[S-]C([S-])=NCCN=C([S-])[S-].[Zn+2]`, for which the AC50 was 4.22 µM (active) and 2.04 µM (active) and 2.68 µM (active).
Still for that read-out and setting: the figure for `C[C@]12CC[C@@H]3c4ccc(O)cc4C[C@@H](CCCCCCCCCS(=O)CCCC(F)(F)C(F)(F)F)[C@H]3[C@@H]1CC[C@@H]2O` (stereo not given in full) is 44.4 µM (active).
For `O=C(c1ccc(O)cc1O)c1ccc(O)cc1O`, the result was inactive.
Regarding `Oc1ccc(C(c2ccc(O)cc2)C(Cl)(Cl)Cl)cc1`, the AC50 is 94 µM (active).
For the compound `CCSC(=O)N(CC(C)C)CC(C)C`, the compound was called inactive.
Same read-out and setting: the entry for `CSC(=O)c1cccc2nnsc12` is “inactive”.
`CCCCC(CC)CN1C(=O)C2C3C=CC(C3)C2C1=O` (stereo not given): the AC50 is 78.7 µM (active).
With `CCCOC(=O)NCCCN(C)C`, the result was inactive.
On the same count and under the same terms, the entry for `CCCCCCC(C)OC(=O)COc1nc(F)c(Cl)c(N)c1Cl` (stereo not given) is “inactive”; for `CCCN(CCC)c1c([N+](=O)[O-])cc(C(F)(F)F)c(N)c1[N+](=O)[O-]` it is “inactive”; for `C[C@]12C[C@H](O)[C@H]3[C@@H](CCC4=CC(=O)CC[C@@]43C)[C@@H]1CC[C@@H]2C(=O)CO` it is “inactive”.
On the same count and under the same terms, to `CCOC(=O)C(C)Oc1ccc(Oc2nc3ccc(Cl)cc3o2)cc1` (stereo not given) belongs “inactive”.
Still for that read-out and setting: the entry for `CCCOC(=O)c1ccc(C(=O)OCCC)nc1` is “inactive”.
Turning to `N#CSCSc1nc2ccccc2s1`, the call was inactive.
The same measure, in the same setting: to `CC(C)(c1ccc(O)cc1)c1ccc(O)cc1` belongs “inactive”.
The same measure, in the same setting: to `C#C[C@]1(O)CC[C@H]2[C@@H]3CCC4=CC(=O)CC[C@@H]4[C@H]3CC[C@@]21CC` belongs “inactive”; to `O=C(c1ccccc1)C1CCCCC1`, “inactive”.
